Results filed as inconclusive are left out. Unmarked numbers belong to inactive results. The source made the active and inactive calls. Calls come from the whole dose curve.
The compounds below were run against Acetylcholinesterase (Homo sapiens) (UniProt P22303) (assay: Acetylcholinesterase (AChE) small molecule antagonists: fluorescence cell-based qHTS assay (AID 1347398; note: nearly all actives have a fitted effect of over 50% in size)). Settings: SH-SY5Y cells; Potency: AChE activity; outcome: AChE activity; series mostly up to 115 µM; activity change, negative = inhibition: at the top concentration.
How it was run: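 Read-out is Thiolite Green fluorescence at Ex/Em = 490/520 nm, formed by reaction with thiocholine released when cellular AChE in SH-SY5Y cells hydrolyzes acetylthiocholine. Compounds were preincubated 30 min at 37 C before substrate.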
% is set by controls: 0 for no effect and ±100 for the full control effect.

Sequence of Acetylcholinesterase (Homo sapiens) (P22303 whole entry, looked up): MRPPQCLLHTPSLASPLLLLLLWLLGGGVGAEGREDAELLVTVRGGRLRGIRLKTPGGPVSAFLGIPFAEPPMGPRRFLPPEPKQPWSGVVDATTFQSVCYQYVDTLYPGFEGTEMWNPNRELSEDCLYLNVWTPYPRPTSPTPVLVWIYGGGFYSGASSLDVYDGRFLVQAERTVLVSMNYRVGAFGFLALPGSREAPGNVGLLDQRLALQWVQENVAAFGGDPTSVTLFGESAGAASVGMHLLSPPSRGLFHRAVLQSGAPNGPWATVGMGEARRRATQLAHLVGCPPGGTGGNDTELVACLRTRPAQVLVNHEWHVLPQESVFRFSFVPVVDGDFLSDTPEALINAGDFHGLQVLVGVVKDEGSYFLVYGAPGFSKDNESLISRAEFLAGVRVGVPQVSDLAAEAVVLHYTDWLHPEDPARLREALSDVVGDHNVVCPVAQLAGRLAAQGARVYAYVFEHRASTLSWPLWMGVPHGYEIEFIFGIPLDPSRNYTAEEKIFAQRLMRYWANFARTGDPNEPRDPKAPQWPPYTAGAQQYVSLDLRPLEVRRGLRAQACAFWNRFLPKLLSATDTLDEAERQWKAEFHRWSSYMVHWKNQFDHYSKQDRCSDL

Structure (SMILES)	Potency	outcome	activity change, negative = inhibition
COc1ccc2nc(N)sc2c1	inactive	–	–
CCOc1ccccc1OCC1CNCCO1 (stereo not given)	–	inactive	–
CCC(Cc1c(I)cc(I)c(N)c1I)C(=O)O (stereo not given)	inactive	–	–
CC/C(=C\C(=N/O)C(N)=O)C(C)[N+](=O)[O-] (stereo not given)	–	–	-2.57%
Cc1cccc(OCCOc2cccc(C)c2)c1	–	–	3.38%
CCCCCCCC(=O)Oc1c(Br)cc(C#N)cc1Br	–	–	-1.22%
CCc1c(C(=O)NN2CCCCC2)nn(-c2ccc(Cl)cc2Cl)c1-c1ccc(Br)cc1	–	–	5.1%
Fc1ccccc1	–	–	6.02%
CC1=Nc2ccc3ccccc3c2C1(C)C	–	–	0.463%
c1cnc(N2CCN(Cc3ccc4c(c3)OCO4)CC2)nc1	–	–	-8.29% [at 53.7 µM]
C#Cc1cccc(Nc2ncnc3cc(OCCOC)c(OCCOC)cc23)c1	–	–	6.2% [at 53.7 µM]
CCOC(=O)[C@H](CCc1ccccc1)N[C@@H](C)C(=O)N1Cc2ccccc2C[C@H]1C(=O)O	inactive	–	–
CC(C)N1C(=O)c2ccccc2C1=O	–	–	-2.66%
N[C@@H](C(=O)N[C@@H]1C(=O)N2C(C(=O)O)=C(Cl)CS[C@H]12)c1ccccc1	–	–	7.33% [at 10.5 µM]
O=C(O)Cc1cn(-c2ccccc2)nc1-c1ccc(Cl)cc1	–	–	-0.361% [at 53.7 µM]
Cc1cccc(N(C)C(=S)Oc2ccc3ccccc3c2)c1	inactive	–	–
C[C@@H](N)C(=O)O	–	–	5.63% [at 53.7 µM]
c1ccc2c(c1)-c1ccc3ccc4cccc5cc-2c1c3c45	–	–	3.91% [at 53.7 µM]
CCCCCCCCCCCC[N+](C)(C)CCCS(=O)(=O)[O-]	–	–	0.238%
Cc1cc(C(C)(C)C)c(O)c(C)c1Cn1c(=O)n(Cc2c(C)cc(C(C)(C)C)c(O)c2C)c(=O)n(Cc2c(C)cc(C(C)(C)C)c(O)c2C)c1=O	–	–	2.36%

Structure (SMILES)	Potency	outcome	activity change, negative = inhibition
CC(C)=CCC/C(C)=C/C=O	inactive	–	–
COC(=O)c1ccc(C(=O)OC)c(C(=O)OC)c1	–	–	0.234%
C=C(C)c1cccc(C(=C)C)c1	–	–	1.6%
CC(=O)N[C@@H](CS)C(=O)O	inactive	–	–
CC1=CC(O)CC(C)(C)C1 (stereo not given)	–	–	7.95%
NNC(=O)CP(=O)(c1ccccc1)c1ccccc1	–	–	2.41% [at 53.7 µM]
CC(C)CCCC(C)N (stereo not given)	–	–	0.147% [at 53.7 µM]
NC(=O)OCC(COC(N)=O)c1ccccc1	inactive	–	–
CCCCOCCOCCSC#N	inactive	–	–
CC(C)C/C=C(\C=O)c1ccccc1	–	–	-12.5%
Nc1ccn([C@H]2CS[C@@H](CO)O2)c(=O)n1	–	–	1.24%
O=C1OCc2ccccc21	–	–	-1.9%
NC(=O)Cc1cccc2ccccc12	–	–	-4.22%
CCNc1nc(N)nc(Cl)n1	–	–	2.37%
Cc1cccc(C)c1NC(=O)CN1CCCCCC1	–	–	-18.3% [at 53.7 µM]
CCC(CC)Nc1ccc(C)c(C)c1	–	–	-0.659%
COc1cc(Cl)ccc1Cl	–	–	4.46%
CCCCCCCCSCC	–	–	1.33%
CC(=O)c1ccccc1[N+](=O)[O-]	–	–	-7.08%
Cc1ccc(-c2cc(C(F)(F)F)nn2-c2ccc(S(N)(=O)=O)cc2)cc1	inactive	–	–

Reference: PubChem BioAssay (Tox21)
